About 83,000 compounds went through this panel and 20% of them were active in at least one assay; those are over-represented in the sample as a whole.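 Note: values are percent growth. 100 is the growth of untreated cells, values between 100 and 0 indicate rising inhibition; between -100 and 0 indicates cell death.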 Activity calls are given as the source filed them.
tested on: HCT-15 colon; assay: NCI-60 one-dose screen, 48 h (100 = growth as untreated, 0 = no growth, -100 = all killed); details: 10 µM unless noted
Description: Growth inhibition of the HCT-15 human tumor cell line is measured as a screen for anti-cancer activity. Cells are grown in 96 well plates and exposed to the test compound for 48 hours. Compounds are tested at a single concentration, which is 10^-5 M for most compounds. The reported endpoint is percent growth (GI% or GIPRCNT), where numbers from 0 - 100% represent growth inhibition, and numbers from -100% - 0 represent cell death. For example, a value of 40 represents 60% growth inhibition. A value of 0 means no net growth occurred over the course of the experiment. A value of -40 indicates 40% of cells at the beginning of the experiment died by the end of the experiment. A value of -100 means all cells are dead at the end of the experiment.
NCI-60 Human Tumor Cell Lines Screen was performed using the standard one-dose NCI protocol, which is described in more detail at https://dtp.cancer.gov/discovery_development/nci-60/default.htm.
Compounds with GIPRCNT values below 10 were considered active. Activity score was based on GIPRCNT using the following formula: […]
Score is 0 for GIPRCNT values of 100 or above, 50 for GIPRCNT values of 0, and 100 for GIPRCNT values of -100.

SMILES | growth
COc1cc(/C=C2\C(=O)Nc3ccc(Br)cc32)cc(OC)c1OC | 38.6% (inactive)
CCCCCCCCCCCCCCCCCCOc1ccc(CC(=O)OCC[N+]2(C)CCCCC2)cc1 | 97.5% (inactive)
O=C(Nc1ccc(-c2nc(-c3cccc(OCCN4CCOCC4)c3)c(-c3ccnc(Br)c3)[nH]2)cc1)c1ccccc1 | -7.78% (active)
O=c1c2cc(F)ccc2sc2c(NCCO)nc3ccccc3c12 | 101% (inactive)
O=C(N/N=C/c1ccc(Cl)cc1)c1ccc(C(F)(F)F)nc1Nc1cccc(C(F)(F)F)c1 | -5.13% (active)
CCC(C)(c1cc(C(C)(C)C)c(O)c(C(C)(C)C)c1)c1cc(C(C)(C)C)c(O)c(C(C)(C)C)c1 | 105% (inactive)
O=C(Oc1cccc2ccccc12)Oc1cccc2ccccc12 | 106% (inactive)
Cc1cc2nc3ccc(N=Nc4ccc(N(C)C)cc4)cc3n(-c3ccccc3)c-2cc1=N | -77.2% (active)
Nc1cc2c(cc1Br)-c1cc(Cl)ccc1C2=O | 102% (inactive)
NC(=O)Nc1ccc2ncnc(Nc3ccc(Cl)cc3)c2c1 | 93.1% (inactive)
Cc1ccc2nc(NC(=O)CSc3nc(Cl)c(C#N)c(-c4ccccc4)n3)sc2c1 | 99.8% (inactive)
CCOC(=O)CCN(C(=O)Nc1ccccc1)C1CCCCC1 | 119% (inactive)
COc1cc(C2CC(c3cccc(Br)c3)=NN2C(C)=O)cc(OC)c1OC (stereo not given) | 13.4% (inactive)
COC(=O)[C@H](C)NC(=O)NC(=O)NC(=O)CI | 51.4% (inactive)
Cc1ccc(/C=C2\Oc3ccc(O)c(O)c3C2=O)cc1 | 9.23% (active)
O=C(S)CNC(=O)c1ccccc1 | 112% (inactive)
CNCCCNc1nc2ccccc2c2c(=O)c3cc(OC)ccc3sc12 | 57.5% (inactive)
Cc1ccc(-c2nc(SCC(=O)Nc3nc(-c4ccc(Cl)cc4)cs3)[nH]c(=O)c2C#N)cc1 | 90.2% (inactive)
O=C(Nn1c(NCC(=O)N2c3ccccc3Sc3ccccc32)nnc1-c1ccc(O)cc1)c1ccccc1 | 98% (inactive)
O=C1/C(=C/c2ccccc2[N+](=O)[O-])Oc2ccc(O)c(O)c21 | 18.6% (inactive)

SMILES | growth
Nc1nc(Cl)cc(=O)n1Cc1ccccc1 | 98.3% (inactive)
C/C=C(\C)C(=O)N[C@H]1[C@@H](OC(C)=O)C[C@]2(C)C3CC[C@@]4(C)C(CC[C@@H]4C(C)N(C)C)C3CCC2[C@H]1O (stereo not given in full) | 2.88% (active)
CN(C)CCS(=O)(=O)Nc1cc(-c2ccc3ncc(C#N)c(Nc4ccc(F)c(Cl)c4)c3c2)cnc1Cl | -14.6% (active)
O=C1c2cccc3cccc(c23)C(=O)N1Nc1nc(N2CCOCC2)nc(N2CCN(c3ccccc3)CC2)n1 | 33.7% (inactive)
COc1nc2ccc(C)cc2cc1-c1nc2c(cnn2-c2ccc(Br)cc2)c(=O)[nH]1 | 40.5% (inactive)
NC1=C(c2nn[nH]n2)C(c2ccccc2Cl)c2ccc3ccccc3c2O1 (stereo not given) | 46.8% (inactive)
O=c1n(Cc2ccc3ccccc3c2)ccn1Cc1ccc2ccccc2c1 | 91.4% (inactive)
COc1ccc(-c2[nH]ncc2-c2cc3c(c(OC)c2)OCC(=O)N3)cc1 | 23.7% (inactive)
CCOC(=O)Nc1ccc(C(=O)/C=C/c2ccccc2)cc1 | 85.7% (inactive)
N#C/C(=C\c1ccc(F)cc1)n1nc2cccc(F)c2n1 | 30.6% (inactive)
O=C(N/N=C/c1c(Cl)cccc1Cl)c1ccc(C(F)(F)F)nc1Nc1cccc(C(F)(F)F)c1 | -13.5% (active)
COc1ccc(C(=S)N2CCN(c3cccc(C)c3)CC2)cc1OC | 44.5% (inactive)
c1ccc2cc(C[n+]3ccn(CCCCCCn4cc[n+](Cc5ccc6ccccc6c5)c4)c3)ccc2c1 | 96.4% (inactive)
c1ccc(Cc2nn3cc(-c4ccccc4)nc3s2)cc1 | 95.1% (inactive)
c1cc(NCCc2ccncc2)nc(-n2cnc3ccccc32)c1 | 90.1% (inactive)
COc1ccc2c(c1)c(-c1nn3cc(-c4cccs4)nc3s1)cn2C | 47.6% (inactive)
CNC(=O)c1cc(-n2ccc3cc(NC(=O)c4ccc(N5CCOCC5)c(C(F)(F)F)c4)ccc32)ccn1 | 43.2% (inactive)
COc1ccc(-c2nc3sc(-c4ccc(Cl)cc4)cn3n2)cc1 | 72% (inactive)
CN(C)CCN1CCN(c2ncccc2C2Nc3ccccc3-n3cccc32)CC1 (stereo not given) | 101% (inactive)
CCCCCCCCCCCCCCCCCCOc1ccc(CC(=O)OCC[N+](C)(C)C)cc1 | 102% (inactive)
